In ChEMBL document CHEMBL1961873, “Compounds: GSK PKIS; Assays: Nanosyn kinase panel” (2012):

Key:
[1] = system: Proto-oncogene tyrosine-protein kinase receptor Ret (Homo sapiens), P07949 [Y791F]; conditions: at 1 µM
[2] = molecular target: Macrophage-stimulating protein receptor (Homo sapiens) (UniProt Q04912); conditions: at 0.1 µM
[3] = molecular target: Macrophage-stimulating protein receptor (Homo sapiens) (UniProt Q04912); conditions: at 1 µM
[4] = molecular target: Proto-oncogene tyrosine-protein kinase ROS (Homo sapiens) (UniProt P08922); conditions: at 0.1 µM
[5] = molecular target: Proto-oncogene tyrosine-protein kinase ROS (Homo sapiens) (UniProt P08922); conditions: at 1 µM
[6] = molecular target: Proto-oncogene tyrosine-protein kinase Src (Homo sapiens) (UniProt P12931); conditions: at 0.1 µM
[7] = molecular target: Proto-oncogene tyrosine-protein kinase Src (Homo sapiens) (UniProt P12931); conditions: at 1 µM
[8] = molecular target: Tyrosine-protein kinase Srms (Homo sapiens) (UniProt Q9H3Y6); conditions: at 0.1 µM
[9] = molecular target: Tyrosine-protein kinase Srms (Homo sapiens) (UniProt Q9H3Y6); conditions: at 1 µM
[10] = molecular target: Tyrosine-protein kinase SYK (Homo sapiens) (UniProt P43405); conditions: at 0.1 µM;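 further: reported percentages are mean inhibition values for SYK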

Proto-oncogene tyrosine-protein kinase Src (Homo sapiens), sequence (P12931 2-536 limits assumed): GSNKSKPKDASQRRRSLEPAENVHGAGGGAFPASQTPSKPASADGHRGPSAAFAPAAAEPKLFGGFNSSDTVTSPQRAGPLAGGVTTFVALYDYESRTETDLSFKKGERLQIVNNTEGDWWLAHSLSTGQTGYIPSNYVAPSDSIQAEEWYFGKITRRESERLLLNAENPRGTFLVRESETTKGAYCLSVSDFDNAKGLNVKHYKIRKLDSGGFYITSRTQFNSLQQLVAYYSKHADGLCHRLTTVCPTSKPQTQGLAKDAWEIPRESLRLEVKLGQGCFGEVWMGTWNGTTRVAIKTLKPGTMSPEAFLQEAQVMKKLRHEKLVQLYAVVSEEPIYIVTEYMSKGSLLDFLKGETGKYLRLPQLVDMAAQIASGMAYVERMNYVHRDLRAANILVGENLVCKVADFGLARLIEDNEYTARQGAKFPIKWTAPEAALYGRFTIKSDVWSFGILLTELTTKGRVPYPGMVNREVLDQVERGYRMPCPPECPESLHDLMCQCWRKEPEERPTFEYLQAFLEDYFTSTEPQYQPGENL
Proto-oncogene tyrosine-protein kinase ROS (Homo sapiens), sequence (P08922 whole entry): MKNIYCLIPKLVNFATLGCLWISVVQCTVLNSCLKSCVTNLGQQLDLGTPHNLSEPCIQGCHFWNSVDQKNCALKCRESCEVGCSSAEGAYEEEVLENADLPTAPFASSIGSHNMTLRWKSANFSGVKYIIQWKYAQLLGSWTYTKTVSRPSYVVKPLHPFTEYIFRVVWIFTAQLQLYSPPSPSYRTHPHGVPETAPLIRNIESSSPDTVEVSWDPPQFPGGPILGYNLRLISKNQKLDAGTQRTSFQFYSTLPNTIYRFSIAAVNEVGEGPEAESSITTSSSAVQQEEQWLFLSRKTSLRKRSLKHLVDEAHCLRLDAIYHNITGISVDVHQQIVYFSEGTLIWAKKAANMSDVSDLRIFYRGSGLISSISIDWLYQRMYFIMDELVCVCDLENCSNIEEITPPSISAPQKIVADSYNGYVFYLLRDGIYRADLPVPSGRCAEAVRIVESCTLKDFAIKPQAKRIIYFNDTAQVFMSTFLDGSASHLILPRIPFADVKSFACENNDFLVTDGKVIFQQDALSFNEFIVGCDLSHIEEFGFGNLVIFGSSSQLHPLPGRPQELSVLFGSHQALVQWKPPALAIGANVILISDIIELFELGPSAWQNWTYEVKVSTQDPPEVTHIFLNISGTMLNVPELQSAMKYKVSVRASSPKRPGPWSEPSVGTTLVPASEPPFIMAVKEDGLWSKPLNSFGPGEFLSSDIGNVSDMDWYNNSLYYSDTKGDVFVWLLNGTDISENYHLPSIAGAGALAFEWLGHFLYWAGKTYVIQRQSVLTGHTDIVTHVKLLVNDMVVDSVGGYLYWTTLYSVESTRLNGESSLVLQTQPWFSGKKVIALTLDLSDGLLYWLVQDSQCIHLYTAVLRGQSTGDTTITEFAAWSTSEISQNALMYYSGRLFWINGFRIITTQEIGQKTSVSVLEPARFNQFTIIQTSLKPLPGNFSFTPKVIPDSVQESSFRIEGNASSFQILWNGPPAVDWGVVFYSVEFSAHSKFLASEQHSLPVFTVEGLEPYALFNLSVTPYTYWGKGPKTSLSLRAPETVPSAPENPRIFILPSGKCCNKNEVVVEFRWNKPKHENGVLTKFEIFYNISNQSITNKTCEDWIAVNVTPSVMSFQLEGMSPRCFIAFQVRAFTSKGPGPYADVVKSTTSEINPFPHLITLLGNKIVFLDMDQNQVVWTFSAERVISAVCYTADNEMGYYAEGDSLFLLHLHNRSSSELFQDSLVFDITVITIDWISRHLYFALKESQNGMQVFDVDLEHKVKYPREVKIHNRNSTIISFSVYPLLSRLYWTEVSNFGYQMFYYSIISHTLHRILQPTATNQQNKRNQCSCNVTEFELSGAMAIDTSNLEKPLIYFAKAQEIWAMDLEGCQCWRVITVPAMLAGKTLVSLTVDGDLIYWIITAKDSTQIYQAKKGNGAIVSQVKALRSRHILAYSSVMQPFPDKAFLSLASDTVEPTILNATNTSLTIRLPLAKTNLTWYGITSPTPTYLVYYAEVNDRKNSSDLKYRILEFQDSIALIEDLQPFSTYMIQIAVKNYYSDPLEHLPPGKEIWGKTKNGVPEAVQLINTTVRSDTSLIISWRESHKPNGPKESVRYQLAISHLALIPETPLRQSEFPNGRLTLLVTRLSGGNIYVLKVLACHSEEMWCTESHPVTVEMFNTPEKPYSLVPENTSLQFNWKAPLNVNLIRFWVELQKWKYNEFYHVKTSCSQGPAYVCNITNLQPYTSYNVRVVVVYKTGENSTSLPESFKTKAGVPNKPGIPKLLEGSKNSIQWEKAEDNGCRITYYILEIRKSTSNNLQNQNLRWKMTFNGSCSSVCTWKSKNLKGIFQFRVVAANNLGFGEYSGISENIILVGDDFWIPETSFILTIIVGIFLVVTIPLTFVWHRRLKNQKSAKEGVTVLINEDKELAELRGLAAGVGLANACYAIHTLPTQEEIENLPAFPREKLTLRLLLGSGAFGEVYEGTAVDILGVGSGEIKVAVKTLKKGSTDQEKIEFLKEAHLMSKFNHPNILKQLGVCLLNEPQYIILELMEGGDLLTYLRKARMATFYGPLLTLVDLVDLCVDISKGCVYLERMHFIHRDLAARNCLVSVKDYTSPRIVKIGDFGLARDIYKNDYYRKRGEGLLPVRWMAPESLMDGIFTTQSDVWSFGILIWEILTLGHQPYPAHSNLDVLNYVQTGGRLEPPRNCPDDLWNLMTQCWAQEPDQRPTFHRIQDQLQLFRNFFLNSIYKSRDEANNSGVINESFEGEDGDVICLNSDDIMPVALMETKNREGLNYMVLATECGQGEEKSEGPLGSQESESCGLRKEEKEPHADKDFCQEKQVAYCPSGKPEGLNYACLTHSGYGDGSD
Macrophage-stimulating protein receptor (Homo sapiens), sequence (Q04912 25-304 limits assumed): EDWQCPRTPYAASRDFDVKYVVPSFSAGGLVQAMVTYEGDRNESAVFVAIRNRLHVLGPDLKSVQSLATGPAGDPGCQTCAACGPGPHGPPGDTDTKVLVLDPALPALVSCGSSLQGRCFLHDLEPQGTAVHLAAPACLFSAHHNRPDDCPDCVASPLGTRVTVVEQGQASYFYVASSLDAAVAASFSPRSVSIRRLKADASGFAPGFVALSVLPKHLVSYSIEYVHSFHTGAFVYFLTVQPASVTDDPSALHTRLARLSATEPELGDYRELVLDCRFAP
Macrophage-stimulating protein receptor (Homo sapiens), sequence (Q04912 310-1400 limits assumed): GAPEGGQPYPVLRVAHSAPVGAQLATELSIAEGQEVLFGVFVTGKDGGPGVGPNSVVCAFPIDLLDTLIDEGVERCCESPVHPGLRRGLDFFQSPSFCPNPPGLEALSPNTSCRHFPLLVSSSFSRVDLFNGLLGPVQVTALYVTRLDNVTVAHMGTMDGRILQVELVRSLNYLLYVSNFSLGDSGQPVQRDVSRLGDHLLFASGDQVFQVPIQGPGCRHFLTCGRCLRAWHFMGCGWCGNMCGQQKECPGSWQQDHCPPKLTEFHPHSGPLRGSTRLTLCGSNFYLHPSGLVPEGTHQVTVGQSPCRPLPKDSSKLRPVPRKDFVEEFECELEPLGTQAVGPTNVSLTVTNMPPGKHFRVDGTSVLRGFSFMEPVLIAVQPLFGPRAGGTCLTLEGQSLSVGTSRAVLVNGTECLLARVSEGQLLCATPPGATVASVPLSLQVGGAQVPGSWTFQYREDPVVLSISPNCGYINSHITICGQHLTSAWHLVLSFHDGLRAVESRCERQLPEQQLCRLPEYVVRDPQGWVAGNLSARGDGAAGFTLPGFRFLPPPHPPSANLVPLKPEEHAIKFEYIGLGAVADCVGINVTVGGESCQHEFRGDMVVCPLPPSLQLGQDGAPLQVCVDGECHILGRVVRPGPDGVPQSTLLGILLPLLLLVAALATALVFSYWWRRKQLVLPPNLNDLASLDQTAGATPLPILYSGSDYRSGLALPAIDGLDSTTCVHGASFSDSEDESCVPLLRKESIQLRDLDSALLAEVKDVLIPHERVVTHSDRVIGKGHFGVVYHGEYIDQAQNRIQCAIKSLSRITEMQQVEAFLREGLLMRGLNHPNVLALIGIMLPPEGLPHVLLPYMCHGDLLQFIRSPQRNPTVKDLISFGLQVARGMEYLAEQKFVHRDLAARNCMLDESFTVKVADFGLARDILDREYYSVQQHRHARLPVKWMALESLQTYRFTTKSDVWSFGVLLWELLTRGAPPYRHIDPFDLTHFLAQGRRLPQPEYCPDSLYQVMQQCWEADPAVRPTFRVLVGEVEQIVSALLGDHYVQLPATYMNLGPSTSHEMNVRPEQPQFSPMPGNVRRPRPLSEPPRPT
Tyrosine-protein kinase Srms (Homo sapiens), sequence (Q9H3Y6 whole entry): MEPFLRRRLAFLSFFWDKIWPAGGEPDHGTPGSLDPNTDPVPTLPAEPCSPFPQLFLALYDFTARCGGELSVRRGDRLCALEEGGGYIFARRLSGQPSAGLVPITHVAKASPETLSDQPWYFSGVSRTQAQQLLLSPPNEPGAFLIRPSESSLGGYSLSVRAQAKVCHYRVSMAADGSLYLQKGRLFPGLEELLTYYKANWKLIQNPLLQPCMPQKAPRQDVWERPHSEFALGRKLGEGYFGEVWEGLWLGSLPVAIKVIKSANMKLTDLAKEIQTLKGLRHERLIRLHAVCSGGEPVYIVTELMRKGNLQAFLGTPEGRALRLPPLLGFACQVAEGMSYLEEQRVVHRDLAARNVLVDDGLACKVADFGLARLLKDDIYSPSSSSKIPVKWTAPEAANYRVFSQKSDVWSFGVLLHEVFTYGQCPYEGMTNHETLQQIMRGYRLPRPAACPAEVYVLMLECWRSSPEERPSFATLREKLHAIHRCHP

SMILES | inhibition [1] [%] | inhibition [2] [%] | inhibition [3] [%] | inhibition [4] [%] | inhibition [5] [%] | inhibition [6] [%] | inhibition [7] [%] | inhibition [8] [%] | inhibition [9] [%] | inhibition [10] [%]
Cc1ccc2c(-c3ccnc(Nc4ccccc4)n3)c(-c3ccc(F)cc3)nn2n1 | 50.7 | 0.11 | 3.58 | 2.77 | 5.97 | 15.3 | 63.2 | 1.58 | 9.73 | -2.66
COc1ccc2c(-c3ccnc(Nc4cccc(OC(F)(F)F)c4)n3)cnn2n1 | 11.9 | 2.53 | 9.83 | 11.1 | 46.5 | 5.55 | 23.6 | -1.28 | 1.58 | -2.58
COC(=O)Nc1nc2ccc(Oc3ccc(NC(=O)Nc4cccc(Cl)c4)cc3)cc2[nH]1 | 79.7 | 2.59 | 6.24 | 1.51 | 2.59 | 4.21 | 1.43 | -2.84 | -1.42 | 0.41
Nc1nc(-c2ccc(F)cc2)c(-c2ccc3ncccc3n2)s1 | 14 | -8.7 | 7.82 | 4.44 | 15.8 | -1.89 | 14.2 | 0.67 | 3.74 | -1.32
CCn1c(-c2nonc2N)nc2c(C#CC(C)(C)O)nc(OC[C@H](N)c3ccccc3)cc21 | 41.3 | 4.34 | -1.45 | 9.15 | 9.48 | 8.29 | 13.7 | 2.09 | 1.99 | 2.17
CNC(=O)c1cccc(C#Cc2cncnc2Nc2ccc(OCc3cccc(F)c3)c(Cl)c2)c1 | 20.7 | 0.58 | 0.88 | -2.5 | 1.03 | -0.84 | 5.22 | 0.46 | 1.17 | -6.37
O=C(O[C@H]1CN[C@H](C#Cc2cc3ncnc(Nc4ccc(Cc5ccccc5)cc4)c3s2)C1)N1CCOCC1 | 4.61 | 2.34 | 3.27 | -0.61 | 2.78 | 3.84 | 7.75 | -3.02 | -2.02 | -0.1
c1ccc(-c2nc3n(c2-c2ccc4c(c2)OCO4)CCC3)nc1 | 1.82 | 0.69 | 1.59 | 4.52 | 4.91 | -7.85 | 2.73 | -0.53 | -1.55 | -1.33
COc1ccc(-c2oc3ncnc(N)c3c2-c2ccc(NC(=O)Nc3cc(C(F)(F)F)ccc3F)cc2)cc1 | 94.7 | 4.83 | 21.8 | 32.7 | 81.2 | 43.1 | 91.1 | 1.78 | 8.83 | -0.9
COc1ccc(-c2cc(-c3c[nH]nc3-c3ccccn3)ccn2)cc1 | 17.4 | 2.4 | 21.3 | 3.05 | 8.62 | 0.76 | 11.1 | -2.06 | 0.71 | -6.85
Cc1ccc(O)cc1Nc1ccnc2cc(-c3ccccn3)ccc12 | 93.5 | -2 | 4.51 | 6.57 | 7.97 | 61 | 90.4 | 9.32 | 39.8 | -5.01
COc1cc(N2CCN(C(C)C)CC2)ccc1Nc1nc(Nc2ccc(F)cc2C(N)=O)c2cc[nH]c2n1 | 16.6 | 0.61 | -0.44 | 51.8 | 81.8 | 6.34 | 10.4 | 1.36 | 7.98 | 0.19
O=C(Nc1n[nH]c2cc(-c3ccc(F)cc3)ccc12)C1CC1 | 2.03 | 3.73 | 1.45 | 4.52 | 6.57 | 0.9 | 6.35 | -1.28 | -0.73 | -3.9
CCCN1CCC(c2ccc(Nc3nc(Nc4cc(F)ccc4C(N)=O)c4cc[nH]c4n3)c(OC)c2)CC1 | 35.8 | 8.19 | 8.86 | 60.7 | 81.3 | -0.59 | 15.3 | 1.02 | 14.8 | -9.2
CC(=O)NCc1cccc(C#Cc2cncnc2Nc2ccc(OCc3cccc(F)c3)c(Cl)c2)c1 | 3.42 | 5.44 | 5.62 | 3.92 | 4.54 | 0.53 | 2.01 | 0.33 | -1.05 | -2.37
CN(C)CCOc1ccc(-c2nc(-c3ccncc3)c(-c3ccc4c(c3)CC/C4=N\O)[nH]2)cc1 | 20.2 | -1.14 | 7.41 | 3.61 | 5.38 | 0.25 | 11.9 | -1.81 | -0.6 | -2.98
CS(=O)(=O)CCNCc1ccc(-c2ccc3ncnc(Nc4ccc(OCc5ccccc5)c(C(F)(F)F)c4)c3c2)o1 | 6.81 | -2.49 | -4.8 | 3.04 | 6.52 | 6.38 | 7.74 | -2.3 | -1.62 | -2.88
